Assay outcomes as filed in PubChem.
Compounds with a hit are over-represented: about 2.4% of the library has one in this group of screens.
ALOX12 inh: inhibitors of human 12S-lipoxygenase ALOX12 | purified 12hLO, xylenol orange hydroperoxide absorbance | Potency, µM (series often up to 108 µM), for the others: at the highest dose activity change, negative = inhibition, actives largely listed as inhibitors | 1.1% of 580,000 active; note: % is set by controls: 0 for no effect and ±100 for the full control effect
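Purified human 12hLO (150 nM final) in 25 mM Hepes, 0.01% Triton X-100, pH 7.0 was preincubated 15 min at room temperature with compound. Then 40 uM arachidonic acid was added, 30 min. Hydroperoxide was read by Fe-XO absorbance ratio 573/405 nm.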
PTAP TSG101 blk: blocks PTAP/TSG101 interaction to inhibit HIV-1 budding; Q99816; Fluorescence polarization, FITC-PTAP peptide / Tsg101 binding; Potency, µM (doses to about 115 µM), inactives show top-dose activity change, negative = inhibition, actives largely listed as inhibitors; 340,000 tested, under 10 active; AID 493005; active = well fitted inhibition curve with a large enough effect in the main read-out, with a control signal flat, not every such curve was filed as active; inconclusive = small, poorly fitted or top-dose-only effect, or effect the other way, or a change in a side signal; inactive = no such curve, though single readings can be large or run the other way; note: % of control where 0% means no effect
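FP read-out: FITC-PTAP peptide, 50 nM final, binding Tsg101 binding domain, 10 uM final; 20 min, r.t.; 10 mM HEPES pH 7.5, 0.15 M NaCl, 0.01% Tween 20, 3 mM EDTA, 0.1 mM TCEP.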
Rango complex inh: Rango-importin beta binding inhibition; Potency, µM (titrated, usually from 92.2 µM), for inactives: top-dose inhibition of complex formation; Q14974; 0.031% of 340,000 active; Rango CFP/YFP FRET sensor + importin beta, 45 min; calls by dose curve;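 note: 0% = DMSO wells and 100% = buffer wells lacking importin beta; nearly all actives have a fitted effect of over 15% in size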
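FRET biosensor Rango (snurportin 1 IBB between N-terminal EYFP and C-terminal Cerulean), 50 nM in PBS/1 mM DTT/0.02% Tween-20/0.1% BSA, preincubated 5 min RT with compound; 0.125 microM importin beta added, 45 min RT, CFP/YFP FRET ratio read.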
Rango release inh: prevents RanGTP from dissociating the Rango-importin beta complex | 0.071% of 340,000 active | AID 540253 | Potency, µM (titrated, usually from 46.1 µM), inactives show at the highest dose activity change, negative = inhibition | Biochemical FRET Rango-importin beta, RanGTP-induced dissociation; calls by dose curve; note: % of control where 0% means no effect; nearly all actives have a fitted effect of over 45% in size
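Rango FRET biosensor (snurportin-1 IBB flanked by N-terminal EYFP and C-terminal CFP10) at 0.1 uM, with 0.25 uM importin beta in PBS, 1mM DTT, 0.02% Tween-20, 0.1% BSA. 0.6 uM Ran, 2mM GTP and 0.2 uM RCC1 were then added for 45 min at room temperature. Inhibition read as loss of FRET rise.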
ClpP mod: qHTS Assay for Activators of ClpP | Potency, µM (series often up to 57.5 µM), without a hit: at the top dose activity change, negative = active | 1.9% of 340,000 active | purified B. subtilis ClpP, FRET peptide cleavage, 20 min; active = well fitted falling curve with a large enough effect; inconclusive = small, poorly fitted or top-dose-only effect; inactive = no such curve, though single readings can be large or run the other way; note: the source files actives as falling curves though it sought activators and does not explain the sign; nearly all actives have a fitted effect of over 65% in size
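Buffer: 100 mM Tris/HCl pH8, 100 mM KCl, 0.05% low protease BSA, 2.5% glycerol, 0.01% Tween-20. ClpP 10 microg/mL final; 20 min RT; delta FRET normalized to ADEP and DMSO controls.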
TDP1 inh: TDP1 (human) enzyme inhibition. Q9NUW8. recombinant TDP1, AlphaScreen DNA substrate cleavage. Potency, µM (titrated, usually from 130 µM), for inactives: top-dose activity change, negative = inhibition, usual class: inhibitors. 0.28% of 350,000 active. AID 485290; note: % is set by controls: 0 for no effect and ±100 for the full control effect; nearly all actives have a fitted effect of over 40% in size
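Enzyme-compound mixtures sat 15 min at room temperature, followed by a 5 min reaction with 15 nM final substrate and 10 min with AlphaScreen beads. Recombinant human Tdp1 was used at 1 nM final.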
An asterisk follows results filed as active; ? = inconclusive; / = no result shown; [ ] = dose if it differs, or a comment. Unless noted, calls come from the whole dose curve; as a rule, active = well fitted curve in the direction sought with a large enough effect; inconclusive = small, poorly fitted or top-dose-only effect, or another doubt; inactive = no such curve, though single readings can be large; an effect the other way counts as inactive or inconclusive. Potency is the fitted concentration of half-maximal effect.

SMILES	ALOX12 inh	PTAP TSG101 blk	Rango complex inh	Rango release inh	ClpP mod	TDP1 inh
COc1cc(C2CC(=O)Nc3c2ncn3-c2ccccc2Br)ccc1O (stereo unspecified)	63.5%	/	/	/	/	/
CC(C)c1ccc(S(=O)(=O)NCCc2cccc3cccnc23)cc1	6.4%	/	/	/	/	/
COc1cccc(C2CN(c3ccc(F)cc3F)N=C2c2cccs2)c1OC (stereo unspecified)	?	2.2%	?	?	3.7%	?
CCCCOCCCNc1ncnc2c1[nH]c1ccccc12	4.6%	-2.7%	0.8%	3.1%	28.2µM*	0.0%
Cc1cc(=O)oc2cc(OCC(=O)N3CCCC(C)C3)ccc12 (stereo unspecified)	26.7%	-6.6%	-0.5%	13.1%	31.6µM*	1.1%
CCCC1CCC(c2ccc(C(=O)O)cc2)CC1 (stereo unspecified)	0.4%	/	/	/	/	/
O=C(NC1CCCC1)N[C@@H]1C[C@H](Cn2cc(C3CC3)nn2)[C@@H](O)[C@H]1O	22.4µM*	/	/	/	/	/
O=C(NCCNCc1ccccc1)c1ccco1	28.2µM*	0.4%	?	?	/	/
CN(C)C[C@H]1O[C@@H](CO)[C@@H](O)[C@H]1N1CCN(c2ncccn2)CC1	-14.1%	/	/	/	/	/
COCCOC(=O)c1sc2nc[nH]c(=O)c2c1C	-0.5%	-5.6%	0.2%	-6.5%	/	1.1%
Cc1cccc(C)c1Nc1c(-c2ccccc2F)nc2cccc(C)n12	-10.2%	/	/	/	31.6µM*	7.3%
CCCNC(=O)Nc1cccc(C(=O)NC(C)C)c1	-29.8%	/	/	/	/	/
COc1c(O)c(O)cc2c1oc1c3cc(C)ccc3oc(=O)c21	/	/	/	/	/	9.9%
CCCCn1c(N)c(N(CCOC)C(=O)c2cc(-c3ccc(OC)cc3)nc3ccccc23)c(=O)[nH]c1=O	?	-6.9%	-0.2%	-15.6%	11.2µM*	/
Cc1cccc(C(=O)OCC(=O)NNC(=O)c2cccs2)c1O	-13.0%	1.3%	-2.3%	-19.0%	0.1%	-20.6%
COCCn1cc(C(=O)NC2CCCc3c2[nH]c2c(Cl)cccc32)c2ccccc2c1=O (stereo unspecified)	24.4%	/	/	/	/	/
Cc1cc(N2CCOCC2)ccc1/C=C1\SC(=O)N(C(C)C)C1=O	-12.5%	-2.6%	?	?	0.1%	2.5%
CC(=O)c1sc2nc(CSc3nnnn3-c3ccccc3)[nH]c(=O)c2c1C	-28.2%	3.7%	?	-17.7%	1.4%	8.1%
CC(C)CNC(=O)COc1ccc2c3c(c(=O)oc2c1)CCC3	7.3%[57.4 µM]	-5.9%	1.2%	1.7%	25.1µM*	5.2%
COc1cc(SC#N)ccc1N=Cc1c(C)[nH]n(-c2cccc3ccccc23)c1=O	/	-1.9%	?	?	28.2µM*	5.9%
COc1ccc(CC(=O)NNC(=O)c2cc(Cl)ccc2OC)cc1	-16.0%	0.3%	3.6%	-5.1%	28.2µM*	-2.6%
O=C(c1ccccc1-c1nc2ccccc2[nH]1)N1CCCCC1	0.0%	-6.7%	6.8%	20.7%	28.2µM*	2.0%
CCOc1ccc(/C=C/c2nc3ccccc3n2S(=O)(=O)c2cccc(Cl)c2)cc1	-3.5%	/	/	/	4.1%	7.0%
Cc1ccccc1/C=N/N1C(=O)CSC1=S	-13.4%	-0.6%	0.0%	-1.9%	0.8%	/
Cc1ccc(N)cc1O	-2.7%	3.4%	?	23.1µM*	1.1%	-4.2%
CCN1CCN(c2nc3ccccc3nc2C(C#N)S(=O)(=O)c2ccc(Cl)cc2)CC1 (stereo unspecified)	44.7µM*	/	/	/	/	/
O=c1c2ccccc2nc(/C=C/c2ccc(Cl)cc2)n1CCO	0.0%	-1.4%	?	?	31.6µM*	5.0%
Cn1cc(-c2nnc(-c3ccccc3)o2)c2ccccc21	6.5%	1.2%	2.9%	-0.3%	14.1µM*	5.9%
